The text below walks through data of PubChem BioAssay (NCI).

This is part of a sample that, as a whole, favours compounds with a hit. Of some 83,000 tested, about 20% had one in any assay.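 How to read the values: 0–100, growth inhibition (40 = 60% inhibited); 0, no net growth; -100 to 0, cell death (-40 = 40% of starting cells died; -100 = all dead).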 Unmarked numbers belong to inactive results. Activity calls are given as the source filed them. How the source made its calls: active means growth percent below 10; inactive means the rest.

The test deals with U251 CNS. In words: NCI-60 one-dose screen, 48 h (100 = growth as untreated, 0 = no growth, -100 = all killed). As to conditions: 10 µM unless noted.
Turning to `CC(C)(C)c1ccc(Cn2cc(CSc3nc4ccccc4s3)nn2)cc1`, the growth was 93.3%.

Consider `CCN1CCN(Cc2ccc(Cc3ncc(F)c(-c4cc(F)c5nc(C)n(C(C)C)c5c4)n3)nc2)CC1`, for which the growth was 45.7%.

Consider `CC(=O)NCC(=O)N1[C@@H]2CC[C@H]1c1ccc(Nc3ncc(C(F)(F)F)c(NC4CCC4)n3)cc12`, for which the growth is 56.2% [2.5 µM].

For `O=C(NOCCO)c1cc(CN2OCCCC2=O)c(F)c(F)c1Nc1ccc(I)cc1F`, the growth is 40.6%.

For the molecule `CC(C)CC(=O)Nc1n[nH]c2c1CN(C(=O)C1CCN(C)CC1)C2(C)C`, the growth is 2.91% (active).

For `Cc1ccc(N)cc1CN1C(=O)c2ccccc2C1=O`, the growth was 102%.

Regarding `COCc1c(-c2ccc(NC(=O)Nc3cc(C(F)(F)F)ccc3F)c(F)c2)c2c(N)ncnn2c1CN1CCOCC1`, the growth was -35.5% (active).

As to `O=C(CNc1nc2ccccc2s1)Nc1ccc(-c2nc3ccccc3s2)cc1`, the growth was 89.1%.

In the case of `N#CC[C@H](C1CCCC1)n1cc(-c2ncnc3[nH]ccc23)cn1`, the growth was 63.9%.

On to `C=CC(=O)Nc1cc2c(Nc3ccc(F)c(Cl)c3)ncnc2cc1C#CC(C)(C)N1CCN(C)CC1`, for which the growth was -94.8% (active).

On to `CC(=O)C1=C(C)NC(SCc2nnc(-c3ccc(C)cc3)o2)=NC1c1ccc(F)cc1` (stereo not given), for which the growth was 95.2%.

On to `CNC(=O)c1ccc(Nc2ncc(C(F)(F)F)c(NCc3nccnc3N(C)S(C)(=O)=O)n2)cc1`, for which the growth was 1.49% (active).

As for `C/C=C/C=N/NC(=S)Nc1ccccc1`, the growth is 88.4%.

As for `COc1cc(N2CCC(N(C)C)CC2)ccc1Nc1ncc(Cl)c(Nc2ccccc2P(C)(C)=O)n1`, the growth is 5.24% (active).

Take `CN1CCN(CCCOc2cccc3nc(Nc4ccc(Cl)c(C(F)(F)F)c4)ccc23)CC1`: the growth is -22.7% (active).

As for `C#Cc1cccc(Nc2ncnc3cc(OC)c(OCCCCCCC(=O)NO)cc23)c1`, the growth was -58.1% (active).

With `Cc1ccc(-n2nc(C(C)(C)C)cc2NC(=O)NCc2cc(F)ccc2Oc2ccc3c(cnn3CCO)c2)cc1`, the growth was 31.3%.

With `Cn1ccnc1C(=O)/C=C/c1ccc(CC(=O)Nc2ccc(Br)cc2)cc1`, the growth was 5.83% (active).

On to `Cc1[nH]n(C(N)=S)c(=O)c1N=Nc1ccc(S(=O)(=O)Nc2ccncn2)cc1`, for which the growth is 113%.

As to `Cc1[nH]c(/C=C2\C(=O)Nc3ccc(F)cc32)c(C)c1C(=O)NC[C@H](O)CN1CCOCC1`, the growth was 60.5%.

In the case of `Cn1ncc(Cl)c1-c1cc(C(=O)N[C@H](CN)Cc2cccc(F)c2)sc1Cl`, the growth was -45.2% (active).

Take `Cn1cc(-c2ncnc3ccc(-c4cnc(Cl)c(NS(C)(=O)=O)c4)cc23)c2ccccc21`: the growth is 24.4%.

`O=[N+]([O-])c1cc(Br)cc2c1[nH]c1ccc(Br)cc12`: the growth was 58.4%.

In the case of `COc1ccc2c(OCc3nnc4ccc(-c5ccccc5)nn34)ccnc2c1`, the growth was 110% [2.5 µM].

For `CC(=O)O[C@]1(C)C[C@H](O)[C@]2(O)C=CO[C@H](O[C@@H]3O[C@H](CO)[C@@H](O)[C@H](O)[C@H]3O)[C@@H]21`, the growth is 99.8%.

Consider `COc1cc2cc(NCc3ccc(F)cc3)nc(C)c2cc1OC`, for which the growth is 29.7%.

Turning to `O=C(Nc1nc2cccc(-c3ccc(CN4CCS(=O)(=O)CC4)cc3)n2n1)C1CC1`, the growth is 65.3%.

As for `N#Cc1c(-c2ccc(Cl)cc2)csc1NC(=O)Nc1cccc(C(F)(F)F)c1`, the growth was 6.02% (active).

With `O=C(c1ccc(/C=C/c2n[nH]c3ccccc23)cc1)N1CCNCC1`, the growth is 58.9%.

`Cc1cnc(Nc2ccc(OCCN3CCCC3)cc2)nc1Nc1cccc(S(=O)(=O)NC(C)(C)C)c1`: the growth is 15.9%.

`CO[C@H]1C[C@@H]2CC[C@@H](C)[C@@](O)(O2)C(=O)C(=O)N2CCCC[C@H]2C(=O)O[C@H]([C@H](C)C[C@@H]2CC[C@@H](OCCO)[C@H](OC)C2)CC(=O)[C@H](C)/C=C(\C)[C@@H](O)[C@H](OC)C(=O)[C@H](C)C[C@H](C)\C=C/C=C/C=C/1C`: the growth was 42.7%.

Take `COc1cc(F)c(F)c(Nc2ccc(I)cc2F)c1NS(=O)(=O)C1(C[C@H](O)CO)CC1`: the growth is 35.6%.

Turning to `Nc1ccc(S(=O)(=O)O)c2cc(S(=O)(=O)O)cc(O)c12`, the growth is 108%.

Regarding `COc1cc2ncnc(Nc3ccc(F)c(Cl)c3)c2cc1NC(=O)/C=C/CN1CCCCC1`, the growth is -77.1% (active).

Consider `COc1ccc(C(=O)N2c3ccccc3Sc3ccccc32)c(F)c1`, for which the growth was 33.6%.
